In PubChem BioAssay (NCATS):
Inconclusive results are not listed. Entries that show only a call come without a potency. The source made the active and inactive calls. Calls follow the shape of the dose curve; as a rule, active = well fitted curve in the direction sought with a large enough effect; inconclusive = small, poorly fitted or top-dose-only effect, or another doubt; inactive = no such curve, though single readings can be large; an effect the other way counts as inactive or inconclusive.

Tests used:
[1] = biological target: Rap guanine nucleotide exchange factor 3 (Homo sapiens) (UniProt O95398); experiment: Confirmatory qHTS for antagonist of cAMP-regulated guanine nucleotide exchange factor 3 (EPAC1) (AID 1645880); also: nearly all actives have a fitted effect of over 55% in size; also: potency is read from the fitted curve at half-maximal effect
Chain of Rap guanine nucleotide exchange factor 3 (Homo sapiens) (O95398 whole entry, looked up): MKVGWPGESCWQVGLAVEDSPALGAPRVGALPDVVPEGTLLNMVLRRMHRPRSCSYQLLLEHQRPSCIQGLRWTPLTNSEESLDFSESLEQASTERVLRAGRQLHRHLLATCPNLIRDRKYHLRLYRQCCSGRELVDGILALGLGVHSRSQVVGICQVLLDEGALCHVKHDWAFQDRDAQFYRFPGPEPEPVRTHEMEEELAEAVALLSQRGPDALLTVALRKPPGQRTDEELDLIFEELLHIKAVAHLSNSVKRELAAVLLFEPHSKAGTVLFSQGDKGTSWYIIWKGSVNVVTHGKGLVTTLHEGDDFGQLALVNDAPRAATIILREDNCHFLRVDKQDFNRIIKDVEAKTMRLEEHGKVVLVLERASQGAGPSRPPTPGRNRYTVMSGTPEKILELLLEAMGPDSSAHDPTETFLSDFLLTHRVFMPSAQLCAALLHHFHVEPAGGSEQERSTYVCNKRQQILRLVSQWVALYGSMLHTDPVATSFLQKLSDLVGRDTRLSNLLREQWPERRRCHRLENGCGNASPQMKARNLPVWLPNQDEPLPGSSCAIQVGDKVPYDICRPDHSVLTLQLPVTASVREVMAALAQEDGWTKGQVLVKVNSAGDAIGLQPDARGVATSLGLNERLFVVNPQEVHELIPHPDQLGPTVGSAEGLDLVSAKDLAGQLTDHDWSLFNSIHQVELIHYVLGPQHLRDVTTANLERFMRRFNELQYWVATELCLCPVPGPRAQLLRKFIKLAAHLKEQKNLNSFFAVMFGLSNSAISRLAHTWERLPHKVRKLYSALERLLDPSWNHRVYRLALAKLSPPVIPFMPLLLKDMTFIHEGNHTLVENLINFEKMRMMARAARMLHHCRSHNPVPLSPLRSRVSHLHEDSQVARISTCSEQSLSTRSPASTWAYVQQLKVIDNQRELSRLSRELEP
Outline: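 Nucleotide exchange uses 100 nM EPAC1, 250 nM RAP1B-BODIPY-GDP and 50 uM GDP, with compounds in a concentration-titration series. After 5 min at room temperature, fluorescence (480 nm ex/540 nm em) is read every 5 min for 30 min. Data are normalized to control ATA and DMSO.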

[2] = biological target: Rap guanine nucleotide exchange factor 3 (Homo sapiens) (UniProt O95398); experiment: Confirmatory qHTS for agonist of cAMP-regulated guanine nucleotide exchange factor 3 (EPAC1) (AID 1645881); also: nearly all actives have a fitted effect of over 75% in size; also: potency is read from the fitted curve at half-maximal effect;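 as to activation: EPAC1 catalysed release of BODIPY-GDP from Rap1B seen as fluorescence loss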
[3] = biological target: Rap guanine nucleotide exchange factor 4 (Homo sapiens) (UniProt Q8WZA2); experiment: Confirmatory qHTS for agonist of cAMP-regulated guanine nucleotide exchange factor 4 (EPAC2) (AID 1645884);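 also: nucleotide exchange releases bodipy-GDP from Rap1 and this lowers its fluorescence; nearly all actives have a fitted effect of over 65% in size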; also: potency is read from the fitted curve at half-maximal effect
Chain of Rap guanine nucleotide exchange factor 4 (Homo sapiens) (Q8WZA2 whole entry, looked up): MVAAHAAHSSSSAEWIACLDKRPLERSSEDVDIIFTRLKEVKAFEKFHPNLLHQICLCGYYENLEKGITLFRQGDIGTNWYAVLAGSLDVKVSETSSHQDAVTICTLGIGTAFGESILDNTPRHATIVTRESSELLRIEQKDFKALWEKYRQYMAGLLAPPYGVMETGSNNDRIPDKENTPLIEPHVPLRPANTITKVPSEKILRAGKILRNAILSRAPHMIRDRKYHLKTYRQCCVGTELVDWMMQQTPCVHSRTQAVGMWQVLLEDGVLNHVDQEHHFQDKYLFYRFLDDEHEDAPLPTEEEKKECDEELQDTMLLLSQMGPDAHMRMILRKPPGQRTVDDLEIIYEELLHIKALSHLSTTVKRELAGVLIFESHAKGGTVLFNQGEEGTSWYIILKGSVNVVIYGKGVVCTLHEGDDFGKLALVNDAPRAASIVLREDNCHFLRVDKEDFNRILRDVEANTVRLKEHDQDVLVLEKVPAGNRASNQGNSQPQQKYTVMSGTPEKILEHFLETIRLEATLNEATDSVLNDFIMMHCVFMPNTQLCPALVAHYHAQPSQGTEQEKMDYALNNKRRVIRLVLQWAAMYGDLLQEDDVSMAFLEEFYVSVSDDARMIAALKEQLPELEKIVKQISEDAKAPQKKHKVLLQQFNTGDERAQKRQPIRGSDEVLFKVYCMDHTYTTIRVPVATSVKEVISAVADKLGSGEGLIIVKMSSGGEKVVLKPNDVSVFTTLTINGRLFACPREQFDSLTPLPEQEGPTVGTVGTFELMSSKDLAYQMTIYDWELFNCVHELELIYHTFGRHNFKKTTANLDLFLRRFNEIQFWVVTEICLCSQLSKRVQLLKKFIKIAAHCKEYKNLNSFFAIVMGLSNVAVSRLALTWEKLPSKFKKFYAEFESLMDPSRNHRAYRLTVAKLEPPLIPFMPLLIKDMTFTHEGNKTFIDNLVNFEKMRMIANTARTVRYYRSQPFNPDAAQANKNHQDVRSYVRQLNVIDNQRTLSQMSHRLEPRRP

[4] = biological target: Rap guanine nucleotide exchange factor 4 (Homo sapiens) (UniProt Q8WZA2); experiment: Confirmatory qHTS for antagonist of cAMP-regulated guanine nucleotide exchange factor 4 (EPAC2) (AID 1645885); also: nearly all actives have a fitted effect of over 25% in size; also: potency is read from the fitted curve at half-maximal effect
[5] = biological target: Rap guanine nucleotide exchange factor 3 (Homo sapiens) (UniProt O95398); experiment: Counterscreen qHTS for antagonist of cAMP-regulated guanine nucleotide exchange factor 3 (EPAC1) (AID 1645888);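 also: fluorescence loss as bound BODIPY-GDP is released from Rap1B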
Outline: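 Rap1B–BODIPY-GDP (250 nM) with 50 uM GDP; compounds pin-transferred to 9.74 nM–152 uM final (activator) or from 7.32 nM upwards (inhibitor). Fluorescence Ex/Em 480/540 nm read at 5 and 30 min, then after adding cAMP or buffer, at room temperature.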

| SMILES | Potency [1] | Potency [2] | Potency [3] | Potency [4] | Potency [5] | activation [3] | activity change, negative = inhibition [5] | outcome [4] |
| --- | --- | --- | --- | --- | --- | --- | --- | --- |
| CC(/C=C1\SC(=S)N(NS(=O)(=O)c2ccc(C)cc2)C1=O)=C\c1ccccc1 | 26.9 µM (active) | inactive | inactive | 47.8 µM (active) | inactive |  |  |  |
| Cc1ccc(S(=O)(=O)N2[C@@H](c3ccc(Br)cc3)C(C(=O)O)=CC[C@H]2c2ccc(C(C)C)cc2)cc1 | 16.9 µM (active) | inactive | inactive | inactive | inactive |  |  |  |
| Cc1cc(C)c(-c2c(N)cc(Br)cc2Br)c(N)c1 | inactive | inactive | inactive | inactive | inactive |  |  |  |
| CCc1nc2c(OCc3ccc(Cl)cc3)cccn2c1N(C)C(=O)c1ccccc1F | inactive | inactive |  | inactive |  | 3.03% [at 17.1 µM, percent relative to cAMP agonist control] (inactive) | -10.9% [at 30.8 µM] (inactive) |  |
| N#Cc1cc2c(=O)n3ccccc3nc2n(-c2nnc(SCc3ccccc3Cl)s2)c1=O | inactive | inactive | inactive | inactive | inactive |  |  |  |
| Cc1nc2sc(C(c3cccs3)N3CCN(c4ccccc4)CC3)c(O)n2n1 (stereo not given) | inactive | inactive | inactive | inactive | inactive |  |  |  |
| CC1CC1c1ccc(/C=C(\C#N)C(=O)Nc2ccccc2Cl)o1 (stereo not given) | inactive | inactive |  | inactive |  | 3.85% [at 17.1 µM, percent relative to cAMP agonist control] (inactive) | -9.3% [at 30.8 µM] (inactive) |  |
| O=C1C(Cl)=C(NC(=O)c2ccccc2)C(=O)C(Cl)=C1NC(=O)c1ccccc1 | inactive | inactive | inactive | inactive | inactive |  |  |  |
| Cc1ccc(C2=N/C(=C\c3c(C)nn(-c4ccccc4)c3N3CCCC3)C(=O)O2)cc1 | inactive | inactive | inactive | 15.1 µM (active) | inactive |  |  |  |
| CCOC(=O)C1=C(C)Nc2nnnn2C1c1ccc(OC)c(Br)c1 (stereo not given) | inactive | inactive |  | inactive |  | 8.47% [at 17.1 µM, percent relative to cAMP agonist control] (inactive) | 1.39% [at 30.8 µM] (inactive) |  |
| O=C1NC(=O)C(c2ccccc2)(c2ccccc2)N1S(=O)(=O)c1ccccc1 | inactive | inactive | inactive | inactive | inactive |  |  |  |
| CN1\C(=C/C=C/C=C/C=[N+](C)C)C(C)(C)c2ccccc21 | 39.8 µM (active) | inactive |  | inactive |  | 2.26% [at 17.1 µM, percent relative to cAMP agonist control] (inactive) | 43.3% [at 30.8 µM] (inactive) |  |
| CC1CC(C)CN(C(=O)COC(=O)CNC(=O)C23CC4CC(CC(C4)C2)C3)C1 (stereo not given) | inactive | inactive | inactive | inactive | inactive |  |  |  |
| CCOC(=O)c1ccc(N2C(=O)c3n[nH]c(-c4ccco4)c3C2c2ccccc2OC)cc1 (stereo not given) | 75.7 µM (active) | inactive | inactive | inactive | inactive |  |  |  |
| Cc1cccc(-n2c(O)c(C=Nc3ccccc3O)c3ccccc3c2=O)n1 | inactive | inactive | inactive | inactive | inactive |  |  |  |
| Cc1ncc(CO)c(/C=N/NC(=O)c2cc(Br)ccc2O)c1O | inactive | inactive |  | inactive |  | 0% [at 17.1 µM, percent relative to cAMP agonist control] (inactive) | -9.07% [at 30.8 µM] (inactive) |  |
| CCOc1c(Cl)cc(Cl)cc1CNCCSc1nnnn1C | inactive | inactive | inactive | inactive | inactive |  |  |  |
| CC(C(=O)NC1CC(C)(C)NC(C)(C)C1)c1ccc([N+](=O)[O-])cc1 (stereo not given) | inactive | inactive | inactive | inactive | inactive |  |  |  |
| Cn1c(=O)c2c(-c3ccccc3Br)n(CCc3ccccc3)cc2n(C)c1=O | inactive | inactive | inactive |  | inactive |  |  | inactive [at 12.7 µM] |
| CCn1nc([N+](=O)[O-])c(C(C#N)c2nc3cc(C(F)(F)F)ccc3s2)c(Cl)c1=O (stereo not given) | 12.6 µM (active) | inactive |  | inactive |  | 12.4% [at 17.1 µM, percent relative to cAMP agonist control] (inactive) | -19.4% [at 30.8 µM] (inactive) |  |
| c1ccc(N2[C@@H]3c4ccccc4C[C@H]2c2ccccc23)cc1 | inactive | inactive |  | inactive |  | 8.36% [at 17.1 µM, percent relative to cAMP agonist control] (inactive) | -11.2% [at 30.8 µM] (inactive) |  |
| Cc1ccsc1C(=O)OCC(=O)NCCNC(=O)COC(=O)c1sccc1C | inactive | inactive | inactive | inactive | inactive |  |  |  |
| Cn1c(SCc2c(Cl)cccc2Cl)nnc1-c1ccc2nonc2c1 | inactive | inactive |  | inactive |  | 10.1% [at 17.1 µM, percent relative to cAMP agonist control] (inactive) | -10.9% [at 30.8 µM] (inactive) |  |
| COc1ccc2oc(C)c(C(=O)c3ccc(C)cc3)c2c1 | inactive | inactive |  | inactive |  | 14.7% [at 17.1 µM, percent relative to cAMP agonist control] (inactive) | -20.6% [at 30.8 µM] (inactive) |  |

| SMILES | Potency [1] | Potency [2] | Potency [3] | Potency [4] | Potency [5] | activation [3] | activity change, negative = inhibition [5] | outcome [4] |
| --- | --- | --- | --- | --- | --- | --- | --- | --- |
| CC1CCc2[nH]c3ccc(C(=O)N(C)CC(=O)Nc4ccccc4Br)cc3c2C1 (stereo not given) | inactive | inactive | inactive | inactive | inactive |  |  |  |
| COc1cc2c(cc1OC)C(c1ccccc1)N(C(=O)c1ccco1)CC2 (stereo not given) | inactive | inactive | inactive | inactive | inactive |  |  |  |
| Clc1c(Cl)c(Cl)c2n[nH]nc2c1Cl | 75.7 µM (active) | inactive | inactive | 19 µM (active) | inactive |  |  |  |
| CCOC(=O)C1=C(CSc2nc3ccccc3s2)NC(=O)NC1c1ccc(OC)cc1 (stereo not given) | inactive | inactive | inactive |  | inactive |  |  | inactive; activator; fitted 0.12 uM [at 12.7 µM] |
| COc1cc(C)ccc1S(=O)(=O)N1CCCCCC1 | inactive | inactive | inactive | inactive | inactive |  |  |  |
| Cc1cc(N)c2cc(NC(=O)/C=C/c3ccccc3Cl)ccc2n1 | 37.9 µM (active) | 100 µM (active) | 56.2 µM (active) | inactive | inactive |  |  |  |
| COc1ccc(-c2oc3c4c2C(=O)OCCOC4CCC3)cc1 (stereo not given) | inactive | inactive | inactive | inactive | inactive |  |  |  |
| COc1ccc(Cl)cc1N1C(=O)C2CCCN2C1c1ccccc1F (stereo not given) | inactive | inactive | inactive | inactive | inactive |  |  |  |
| COc1ccc(C(C(=O)c2ccccc2)c2ccccc2)cc1 (stereo not given) | inactive | 100 µM (active) | 50.1 µM (active) | inactive | inactive |  |  |  |
| COC(=O)c1ccc2nc(C3CCCCC3)c(Cc3cccc(F)c3)n2c1 | inactive | inactive | inactive | inactive | inactive |  |  |  |
| COc1ccc(S(=O)(=O)N2C(=O)/C(=C3\SC(N)=NC3=O)c3ccccc32)cc1 | inactive | inactive | inactive | inactive | inactive |  |  |  |
| COc1ccccc1C(=O)Nc1ccccc1C(=O)OCc1cc(=O)n2c(C)csc2n1 | inactive | inactive | inactive | inactive | inactive |  |  |  |
| COc1ccc(-c2n[nH]c3c2C(c2ccc(Cl)cc2Cl)NC3=O)cc1 (stereo not given) | inactive | inactive | inactive | inactive | inactive |  |  |  |
| O=C(Cc1c(Cl)cccc1Cl)Nc1ccncc1 | inactive | inactive |  | inactive |  | 13.7% [at 17.1 µM, percent relative to cAMP agonist control] (inactive) | 2.85% [at 30.8 µM] (inactive) |  |
| COc1ccc(OC)c(N=Cc2c(O)c3ccccc3oc2=O)c1 | inactive | 112 µM (active) | 89.1 µM (active) | inactive | inactive |  |  |  |
| COc1ccc(C2=NN(c3nc4ccccc4s3)C(=O)C2)cc1 | 75.7 µM (active) | inactive | inactive | inactive | inactive |  |  |  |
| CC(=O)C[C@H]1SC[C@@H](C(C)C)N1S(=O)(=O)c1ccc(C)cc1 | inactive | inactive | inactive | inactive | inactive |  |  |  |
| CC(C)(C)c1cc(NC(=O)COC(=O)c2ccc(O)cc2O)n(-c2ccccc2)n1 | inactive | inactive |  | inactive |  | 8.65% [at 17.1 µM, percent relative to cAMP agonist control] (inactive) | -16.3% [at 30.8 µM] (inactive) |  |
| Oc1ccc(-c2c(-c3ccsc3)sc3ccccc23)cc1 | inactive | inactive |  | inactive |  | 2.53% [at 17.1 µM, percent relative to cAMP agonist control] (inactive) | -8.26% [at 30.8 µM] (inactive) |  |
| CN(C)c1nc(Oc2ccc(=O)[nH]n2)nc(N2CCOCC2)n1 | inactive | inactive | inactive | inactive | inactive |  |  |  |
| O=C1/C(=C/C=C/c2ccco2)SC(=S)N1NS(=O)(=O)c1ccccc1 | 5.62 µM (active) | inactive |  | inactive |  | 11.3% [at 17.1 µM, percent relative to cAMP agonist control] (inactive) | 17.5% [at 30.8 µM] (inactive) |  |
| C#CC(c1ccccc1)(c1ccccc1)n1ccnc1 | inactive | inactive | inactive | inactive | inactive |  |  |  |
| CC(C)Cn1c(N)c(C(=O)NCC2CCCO2)c2nc3ccccc3nc21 (stereo not given) | 21.3 µM (active) | inactive | inactive | inactive | inactive |  |  |  |
| O=C1C=C(N2CCCCC2)c2ccccc2C1=O | 25.1 µM (active) | inactive |  | inactive |  | 2.92% [at 17.1 µM, percent relative to cAMP agonist control] (inactive) | -3.66% [at 30.8 µM] (inactive) |  |
